Source: PubChem BioAssay (National Center for Advancing Translational Sciences (NCATS))
HPGD inh = HPGD (human) dehydrogenase inhibition. hit rate 4.3% among 150,000. Potency, µM, for inactives: at the highest dose activity change, negative = inhibition, usual class: inhibitors. P15428. purified HPGD, NADH fluorescence kinetic, PGE2 substrate; active means well fitted inhibition curve with a large enough effect, not every such curve was filed as active; inconclusive means small, poorly fitted or top-dose-only effect, or another doubt; inactive means no such curve, though single readings can be large or run the other way; further: potency means the concentration at half of the fitted maximal effect
Target sequence (P15428 whole entry, looked up): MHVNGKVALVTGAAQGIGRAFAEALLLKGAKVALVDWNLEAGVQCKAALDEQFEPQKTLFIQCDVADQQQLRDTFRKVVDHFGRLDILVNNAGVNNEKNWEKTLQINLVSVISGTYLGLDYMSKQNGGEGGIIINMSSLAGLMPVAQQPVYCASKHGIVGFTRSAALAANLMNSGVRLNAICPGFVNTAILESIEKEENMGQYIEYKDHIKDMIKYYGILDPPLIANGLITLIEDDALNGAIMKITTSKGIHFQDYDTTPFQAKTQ
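20 nM HPGD preincubated 15 min at room temperature with compound in 50 mM Tris-HCl pH 8, 0.01% Tween 20. Started with 1 mM NAD+ and 30 uM prostaglandin E2; NADH fluorescence (360/450 nm) read 5 times over 30-s intervals, last minus first.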
IMPase inh = cell-permeable inhibitors of inositol monophosphatase (IMPase); CHO-M1 cells, IP1 accumulation, HTRF TR-FRET ratio; inhibition (IP1 accumulation), % at 46.1 µM; 120,000 tested, under 10 active; active means well fitted curve in the direction sought with a large enough effect in the signal ratio, not every such curve was filed as active; inconclusive means small, poorly fitted or top-dose-only effect, or a change in a side signal; inactive means no such curve, though single readings can be large or run the other way; the % refers to the signal ratio;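 further: cells stimulated with carbachol in lithium chloride buffer; plate controls were DMSO basal wells for no effect and reference inhibitor wells for full effect; higher means more IMPase inhibition seen as more IP1 and lower FRET ratio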
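Cellular IMPase inhibition is scored as a rise in cytosolic IP1, detected by competitive TR-FRET between d2-labelled IP1 and a europium anti-IP1 antibody. M1-expressing CHO cells were stimulated with carbachol for 30 min at 37C, with lithium (50 mM LiCl) present in the buffer.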
ALDH1A1 inh = inhibitors of human aldehyde dehydrogenase 1A1; hit rate 7.3% among 220,000; P00352; Purified ALDH1A1, NADH fluorescence, propionaldehyde substrate; AID 1030; Potency, µM (highest dose often 75.3 µM), for inactives: at the highest dose activity, negative = inhibition, hits mostly inhibitors; active means well fitted inhibition curve with a large enough effect, not every such curve was filed as active; inconclusive means small, poorly fitted or top-dose-only effect, or another doubt; inactive means no such curve, though single readings can be large or run the other way;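 further: potency means the concentration at half of the fitted maximal effect; plate controls were no enzyme wells and a reference inhibitor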
Target sequence (P00352 whole entry, looked up): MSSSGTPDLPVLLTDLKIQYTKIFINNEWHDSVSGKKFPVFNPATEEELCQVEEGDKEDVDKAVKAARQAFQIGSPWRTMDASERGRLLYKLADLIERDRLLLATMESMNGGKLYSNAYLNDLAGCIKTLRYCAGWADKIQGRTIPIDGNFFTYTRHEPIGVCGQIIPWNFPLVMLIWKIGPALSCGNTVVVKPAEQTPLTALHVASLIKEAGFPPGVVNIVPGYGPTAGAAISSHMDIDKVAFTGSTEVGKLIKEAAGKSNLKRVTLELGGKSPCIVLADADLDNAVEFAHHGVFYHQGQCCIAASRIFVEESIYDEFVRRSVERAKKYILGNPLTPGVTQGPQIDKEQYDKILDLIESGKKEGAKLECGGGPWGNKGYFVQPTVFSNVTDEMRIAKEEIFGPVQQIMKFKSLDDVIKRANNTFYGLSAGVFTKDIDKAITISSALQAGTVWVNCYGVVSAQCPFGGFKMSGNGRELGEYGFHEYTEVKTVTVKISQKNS
IMPase Li cell = IMPase inhibition in cells with lithium potentiation; Potency, µM (doses to about 59.4 µM), without a hit: at the top dose activity, negative = IMPase inhibition, actives largely listed as inhibitors; hit rate 0.35% among 210,000; AID 1457; CHO-M1 cells, IP1 TR-FRET (IP-One), carbachol + lithium;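 further: IP1 builds up when IMPase is blocked and the TR-FRET signal falls; potency means the concentration at half of the fitted maximal effect; plate controls were basal vehicle for no effect and high inhibitor control for full effect; nearly all actives have a fitted effect of over 50% in size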
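IP1 accumulation measured by competitive TR-FRET in lysed CHO-M1 cells after 30 min compound exposure at 37C, with a small lithium addition to potentiate weak responses. Hill-equation AC50 from ratio and donor-channel data.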
NPSR antagonist = antagonists of human neuropeptide S receptor cAMP signaling; hit rate 1% among 220,000; Potency, µM (doses to about 38.3 µM), without a hit: at the highest dose activity change, negative = inhibition, usual class: inhibitors; Q6W5P4; CHO-NPSR cells, cAMP TR-FRET, antagonist mode; further: potency means the concentration at half of the fitted maximal effect; nearly all actives have a fitted effect of over 50% in size
ALOX12 inhib = blocks human 12-lipoxygenase activity. P18054. purified 12-hLO, xylenol orange hydroperoxide absorbance. Potency, µM (titrated, usually from 57.1 µM), without a hit: at the top dose activity change, negative = inhibition, actives largely listed as inhibitors. hit rate 0.12% among 150,000. AID 1452; further: potency means the concentration at half of the fitted maximal effect; nearly all actives have a fitted effect of over 55% in size
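Purified human 12hLO (150 nM), preincubated 15 min with compound, then 40 uM arachidonic acid for 30 min, room temperature, Hepes pH 7.0 with 0.01% Triton X-100. Hydroperoxide detected by ferrous iron/xylenol orange; 573/405 nm absorbance ratio gives reaction progress.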
An asterisk follows results filed as active; [ ] = another dose, or the depositor's remark. Sampled rows, rich in hits. Any-hit rate of the full collection: about 8.9%. Unless noted, the call rests on the fitted dose curve; in most records, active means well fitted curve in the direction sought with a large enough effect; inconclusive means small, poorly fitted or top-dose-only effect, or another doubt; inactive means no such curve, though single readings can be large; an effect the other way counts as inactive or inconclusive. Unless noted, on the % scale 0 is the no-effect control and ±100 the full control effect.

What do the screens show for `CCCCN(Cc1ccccc1)C(=O)CCN1C(=O)C2C3C=CC(C3)C2C1=O` (configuration not stated)?
ALDH1A1 inh: 2.24µM*; IMPase Li cell: 14.4%; NPSR antagonist: -6.7%

Results for CCOc1cccc(C(=O)NC(=S)Nc2ccccc2)c1 ?
HPGD inh: -19.6%; ALDH1A1 inh: 17.8µM*; IMPase Li cell: 8.7%; NPSR antagonist: -3.2%; ALOX12 inhib: inconclusive

Results for CCCc1cc(C(=O)Nc2ccc(F)cc2F)no1 ?
HPGD inh: -12.4%; IMPase inh: 5.9; ALDH1A1 inh: 3.4%; IMPase Li cell: 8.6%[38.3 µM]; NPSR antagonist: -9.4%[46.1 µM]; ALOX12 inhib: 0.5%

Results for COc1cccc(C2NC(=O)NC(C)=C2C(=O)OCC2CCCO2)c1 (configuration not stated) ?
ALDH1A1 inh: 0.1%; IMPase Li cell: 27.5%; NPSR antagonist: 8.0%

Results for Cc1ccc(OCCn2c(-c3ccc(Br)cc3)nc3ccccc3c2=O)cc1C ?
IMPase inh: 5.1

What do the screens show for `CC(=O)Nc1ccc(NC(=O)c2ccc(NS(=O)(=O)c3cc(C(C)(C)C)ccc3C)cc2)cc1`?
ALDH1A1 inh: inconclusive; IMPase Li cell: 8.8%; NPSR antagonist: -26.0%

What do the screens show for `Cc1nc(SC2CC(=O)N(c3ccccc3)C2=O)nc2c1CCCC2` (configuration not stated)?
HPGD inh: -10.4%; IMPase inh: -9.2; ALDH1A1 inh: -12.2%; IMPase Li cell: 33.1%[38.3 µM]; NPSR antagonist: -15.2%[46.1 µM]; ALOX12 inhib: -1.2%

Results for CCCCCCn1c(N2CCN(c3cccc(Cl)c3)CC2)nc2c1c(=O)[nH]c(=O)n2C ?
HPGD inh: -23.7%; IMPase inh: inconclusive; ALDH1A1 inh: -12.5%; IMPase Li cell: 23.3%[38.3 µM]; NPSR antagonist: inconclusive; ALOX12 inhib: -2.9%

What do the screens show for `COC(=O)c1ccc(C(NC(=O)OCc2ccccc2)/C(=C/[C@@H](C)C(=O)N(C)Cc2cccnc2)c2cccnc2)cc1` (some centres not stated)?
HPGD inh: -2.7%; ALDH1A1 inh: -0.1%; IMPase Li cell: -1.0%; ALOX12 inhib: 0.5%

What do the screens show for `OCc1ccncc1.OCc1ccncc1.[Cl][Pt]([Cl])([Cl])[Cl]`?
HPGD inh: inconclusive; ALDH1A1 inh: 2.82µM*; IMPase Li cell: 7.5%; ALOX12 inhib: -16.8%[11.4 µM]

What do the screens show for `COc1ccc(-n2cccc2/C=C/[N+](=O)[O-])cc1`?
HPGD inh: 35.5µM*; ALDH1A1 inh: inconclusive; IMPase Li cell: 12.9%; NPSR antagonist: -24.6%; ALOX12 inhib: -20.0%

What do the screens show for `CC(C)C(OC(=O)c1cccs1)C(=O)NCc1ccc2c(c1)OCO2` (configuration not stated)?
ALDH1A1 inh: -11.6%; IMPase Li cell: 9.5%; NPSR antagonist: -13.7%

How did C/C(=N\NC(=O)c1ccc(Br)cc1)c1ccccc1 do in these assays?
HPGD inh: -10.8%; IMPase inh: 0.5; ALDH1A1 inh: 0.6%; IMPase Li cell: -5.7%[38.3 µM]; NPSR antagonist: -10.0%[46.1 µM]; ALOX12 inhib: -7.9%

How did O=C(c1cc(-c2ccccc2)on1)N1CCCc2ccccc21 do in these assays?
ALDH1A1 inh: 14.1µM*; IMPase Li cell: 17.9%; NPSR antagonist: 41.8%

Results for O=C(/N=C1\NC(=O)C(F)(C(F)(F)F)S1)NC1CCCCC1 (configuration not stated) ?
HPGD inh: 7.94µM*; IMPase inh: -3.2; ALDH1A1 inh: 7.08µM*; IMPase Li cell: -1.0%[38.3 µM]; NPSR antagonist: -15.4%[46.1 µM]; ALOX12 inhib: -11.5%

What do the screens show for `CN(C)C(=O)c1ccc(-c2nc(N(C)Cc3ccco3)c3ccccc3n2)cc1`?
HPGD inh: 12.6µM*; ALDH1A1 inh: inconclusive; IMPase Li cell: 6.6%; ALOX12 inhib: -2.0%

How did Cc1cc(SCC(=O)NN=C2CCN(C(C)C)CC2)c(C)cc1Br do in these assays?
HPGD inh: 25.1µM*; ALDH1A1 inh: inconclusive; IMPase Li cell: -2.4%; NPSR antagonist: 15.8%; ALOX12 inhib: -1.6%

What do the screens show for `Cc1ccc2c(CC(=O)NCC3COc4ccccc4O3)coc2c1` (configuration not stated)?
IMPase inh: 5.1; ALDH1A1 inh: inconclusive; NPSR antagonist: -8.9%[46.1 µM]; ALOX12 inhib: -15.2%

What do the screens show for `N#Cc1nc(COc2ccccc2F)oc1NCCc1ccccc1`?
HPGD inh: 12.6µM*; IMPase inh: 7.3; ALDH1A1 inh: -10.4%; IMPase Li cell: 28.0%[38.3 µM]; NPSR antagonist: -15.9%[46.1 µM]; ALOX12 inhib: 1.2%

How did COc1ccc(NC(=O)COC(=O)/C=C/c2ccccc2[N+](=O)[O-])cc1OC do in these assays?
HPGD inh: -3.7%; IMPase inh: -0.2; ALDH1A1 inh: -0.8%; IMPase Li cell: -1.5%; NPSR antagonist: 3.4%; ALOX12 inhib: 0.0%

What do the screens show for `COC(=O)NC(=S)Nc1ccc(Oc2ccc(Cl)cc2Cl)c(Cl)c1`?
HPGD inh: -29.6%; IMPase inh: 3.1; ALDH1A1 inh: inconclusive; IMPase Li cell: 17.4%; NPSR antagonist: -40.4%; ALOX12 inhib: inconclusive

Results for O=C(Cn1c(-c2ccccn2)nc2ccccc21)N/N=C/c1ccccn1 ?
ALDH1A1 inh: -4.6%; IMPase Li cell: 2.3%; NPSR antagonist: -17.4%

What do the screens show for `COc1cc(/C=N/NC(=O)c2cccnc2)ccc1OS(=O)(=O)c1ccc(C)cc1`?
HPGD inh: -19.2%; ALDH1A1 inh: 3.55µM*; IMPase Li cell: 7.9%; NPSR antagonist: -4.2%; ALOX12 inhib: 0.7%

Results for O=C(O)C1CSC(c2coc3ccccc3c2=O)N1 (configuration not stated) ?
HPGD inh: -19.1%; ALDH1A1 inh: inconclusive; IMPase Li cell: -8.3%; NPSR antagonist: -26.8%; ALOX12 inhib: -3.1%

What do the screens show for `COc1ccc(CC(=O)NCc2ccc3c(c2)cc(C)n3C)cc1`?
ALDH1A1 inh: inconclusive; IMPase Li cell: 2.0%; NPSR antagonist: 5.0%

What do the screens show for `COC(=O)c1cn(CCOc2ccccc2OC)c2ccccc12`?
HPGD inh: -21.9%; IMPase inh: 11.6; ALDH1A1 inh: -8.2%; IMPase Li cell: 1.6%; NPSR antagonist: -3.7%[46.1 µM]; ALOX12 inhib: 5.6%

What do the screens show for `COC(=O)c1c(NC(=S)Nc2cc(OC)c(Cl)cc2OC)sc2c1CCCCC2`?
HPGD inh: inconclusive; ALDH1A1 inh: 6.31µM*; IMPase Li cell: -12.3%; NPSR antagonist: -47.5%; ALOX12 inhib: -2.6%

Results for CCOC(=O)c1ccccc1NC(=O)c1cncc(Br)c1 ?
HPGD inh: -25.2%; IMPase inh: inconclusive; ALDH1A1 inh: -9.9%; IMPase Li cell: 1.26µM*; NPSR antagonist: inconclusive; ALOX12 inhib: -1.7%

What do the screens show for `O=c1cc(-c2ccc([N+](=O)[O-])cc2)nc2cc(-c3ccc(F)cc3)[nH]n12`?
HPGD inh: -23.2%; ALDH1A1 inh: 7.94µM*; IMPase Li cell: -3.4%; NPSR antagonist: -19.3%; ALOX12 inhib: -7.4%
